These results are taken from PubChem BioAssay (NCI).

Common to all, as to assay: NCI-60 one-dose screen, 48 h (100 = growth as untreated, 0 = no growth, -100 = all killed)
Holding throughout (conditions): 10 µM unless noted

For test [1], the system named is HCT-15 colon.
Test [2] concerns HT29 colon.
The test system of test [3] is SNB-75 CNS.
Test [4] has as its system SNB-19 CNS.
For test [5], the system named is U251 CNS.
In test [6] the test system is PC-3 prostate.
In test [7] the test system is SK-MEL-5 melanoma.
The subject of test [8] is UACC-62 melanoma.
In test [9] the test system is LOX IMVI melanoma.
The test system of test [10] is SK-MEL-28 melanoma.

This is part of a sample that, as a whole, favours compounds with a hit. Of some 83,000 tested, about 20% had one in any assay.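 Interpretation: 100, growth as untreated; towards 0, rising growth inhibition; 0, no net growth; 0 to -100, cell death. Compounds scoring below 10 were considered active.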 A number with no mark means an inactive call. Active and inactive are the calls of the source.

Consider `Nc1ccc(Cl)c([N+](=O)[O-])c1`, for which the growth was 87.8% in [1]; 106% in [2]; 89.3% in test [3]; 108% in [4]; 99.1% in test [5]; 88.3% in test [6]. The growth in test [7] is 97.6%; in [8], 80.1%; in test [9] it was 66.9%; in test [10] it was 100%.
For the compound `CC1(C)[C@@H](NOCCCN)CC[C@]2(C)[C@H]3C(=O)C=C4[C@@H]5C[C@](C)(C(=O)O)CC[C@]5(C)CC[C@@]4(C)[C@]3(C)CC[C@@H]12`, the growth in test [1] was -15% [100 µM] (active); in [2], -57.8% [100 µM] (active); in test [3], -56.5% [100 µM] (active); in test [4], -54.9% [100 µM] (active); in [5], -71.6% [100 µM] (active); in test [6], -19.6% [100 µM] (active). Moreover, the growth in test [7] is -51.4% [100 µM] (active); in test [8] it was -100% [100 µM] (active); in test [9], -82.6% [100 µM] (active); in [10], -80.7% [100 µM] (active).
As to `C#CCNC(=O)CC[C@]1(C)[C@H]2CC[C@@H]3[C@@H]([C@@](C)(O)CCC=C(C)C)CC[C@@]3(C)[C@]2(C)CC[C@H]1C(=C)C`, the growth is 67.3% [100 µM] in [1]; -30.8% [100 µM] (active) in test [2]; -19% [100 µM] (active) in [3]; 60.9% [100 µM] in [4]; -71.4% [100 µM] (active) in test [5]; 20.5% [100 µM] in test [6]. Further, the growth in [7] is 9.4% [100 µM] (active); in [8] it was 34% [100 µM]; in [9], -67.7% [100 µM] (active); in [10] it was 54.1% [100 µM].
In the case of `COc1cc(Cl)cc(-c2nn(C(=O)NS(=O)(=O)c3ccccc3)cc2-c2ccncc2)c1`, the growth in test [1] is 111%; in test [2], 41.1%; in test [3], 3.59% (active); in [4], 105%; in test [5] it was 81.5%; in test [6] it was 91.4%. For the same compound, the growth is 93.3% in [7], 82.7% in test [8], 59.1% in [9] and 98.7% in [10].
Regarding `Oc1cc(Nc2ccnc3cc(Cl)ccc23)c2ncccc2c1`, the growth is 82% in [1]; 109% in test [2]; 53.2% in [3]; 78.4% in [4]; 77.1% in test [5]; 59.1% in [6]. For the same compound, the growth is 79.2% in test [7], 81.4% in test [8], 72.7% in test [9] and 81.5% in test [10].
`O=C1CC(c2ccccc2)Cc2nc3ccc(Br)cc3cc21` (stereo not given): the growth in [1] is 16%; in test [2], 2.2% (active); in [3], 36.6%; in test [4], 27.4%; in [5], 18.1%; in test [6], 32%. For the same compound, the growth is 2.1% (active) in [7], 36.2% in [8], 31.5% in test [9] and 56.7% in test [10].
As to `C#CC(OC(=O)N(C)C)(c1ccccc1)c1ccc(F)cc1` (stereo not given), the growth in test [1] was 94.8%; in test [2], 116%; in test [3], 93%; in [4] it was 120%; in [5], 94.8%; in test [6], 102%. The growth in test [7] is 112%; in test [8], 86.2%; in test [9] it was 78.3%; in test [10], 96.5%.
Consider `CCn1cc(-c2cc(-c3ccc(Cl)cc3)nc(N)n2)c(-c2ccc(Br)cc2)n1`, for which the growth in test [1] was 64.9%; in [2], 55.8%; in test [3] it was 82.4%; in test [4] it was 88.7%; in [5] it was 87%; in [6], 47%. Besides, the growth was 90.8% in test [7], 60.7% in test [8], 88.5% in test [9] and 61.3% in test [10].
Regarding `Clc1ccc2nc(-c3ccc(-c4ccc(/C=N/NC5=NCCN5)cc4)s3)cn2c1`, the growth in test [1] was -27.3% (active); in test [2], 38.8%; in test [3] it was 83.9%; in test [4], 97.1%; in test [5] it was 97.5%; in [6], 89.4%. Besides, the growth was 93% in test [7], 102% in [8], 97.9% in test [9] and 99.5% in test [10].
As to `CC1=CCc2ccccc21`, the growth in test [1] was 109%; in test [2], 95.7%; in test [3], 83.9%; in [4] it was 101%; in test [5] it was 103%; in [6], 86.2%. Besides, the growth in [7] is 101%; in test [8], 86.2%; in test [9], 105%; in test [10], 104%.
As to `Nc1nc(N)c2c(n1)NC(c1ccc(F)cc1)C1CCc3ccccc3C1=N2` (stereo not given), the growth in test [1] was 49.6%; in [2], 27.9%; in [3] it was 63.1%; in test [4] it was 70.7%; in test [5], 41.8%; in [6] it was 45%. In addition, the growth in test [7] is 1.07% (active); in test [8] it was 47.5%; in test [9], 52.8%; in test [10] it was 93.4%.
With `CC[C@@](C)(NC(=O)[C@H](C)NC(=O)CCNC(=O)C(C)(C)NC(=O)[C@H](C)NC(=O)[C@@H]1CCCN1C(=O)[C@@](C)(CC)NC(=O)[C@H](Cc1ccccc1)NC(=O)C1CCCN1C(=O)C(C)(C)NC(=O)C1CCCN1C(=O)C(C)(C)NC(C)=O)C(=O)NCCC(=O)N[C@@H](CC(C)C)C(=O)NC(C)(C)C(=O)NCCC(=O)N[C@@H](CC(C)C)C(=O)NC(C)(C)C(=O)NC(C)(C)C(=O)N[C@@H](CC(C)C)C(=O)NCCC(=O)NCO` (stereo not given in full), the growth in test [1] was -99.4% (active); in test [2] it was -70.8% (active); in [3], -96.4% (active); in test [4] it was -87.2% (active); in test [5], -99.1% (active); in [6], -94.6% (active). Also, the growth in test [7] is -100% (active); in [8], -75.3% (active); in test [9], -100% (active); in [10] it was -84.1% (active).
With `C=C(C)[C@@H]1CC[C@]2(C(=O)NCCNCCNCCN)CC[C@]3(C)[C@H](CC[C@@H]4[C@@]5(C)CCC(=O)C(C)(C)[C@@H]5CC[C@]43C)[C@@H]12`, the growth in test [1] was -36.6% [100 µM] (active); in test [2], -77.4% [100 µM] (active); in test [3] it was -41.5% [100 µM] (active); in test [4], -78.5% [100 µM] (active); in test [5], -81.8% [100 µM] (active); in test [6] it was -24.6% [100 µM] (active). Besides, the growth in test [7] was -86.2% [100 µM] (active); in [8], -77.9% [100 µM] (active); in [9], -68.2% [100 µM] (active); in test [10], -73.9% [100 µM] (active).
